# Screens from PubChem BioAssay.
# Compounds with a hit are over-represented: about 11% of the library has one in this group of screens.
# HP1b chromo inh: blocks HP1-beta chromodomain binding to methylated histone tails; AlphaScreen HP1-beta / biotin-H3K9me3 peptide binding; Potency, µM (highest dose often 114 µM), without a hit: top-dose activity change, negative = inhibition, actives largely listed as inhibitors; 390,000 tested, 0.56% active; AID 540317; also: nearly all actives have a fitted effect of over 70% in size
#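 AlphaScreen: HP1-beta (50 nM) preformed 30 min with biotin-H3(1-18)K9me3 peptide (50 nM) in PBS pH 7.4, 0.01% Tween-20. Compound added for 30 min at RT, then streptavidin donor/nickel chelate acceptor beads (10 ug/mL) for 30 min.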
# JMJD2A Tudor: JMJD2A Tudor domain (human) inhibition; AID 504339; AlphaScreen JMJD2A-Tudor / H3K4me3 peptide binding; Potency, µM (highest dose often 114 µM), inactives show top-dose activity change, negative = inhibition, actives largely listed as inhibitors; 390,000 tested, 4.4% active; also: % is scaled to controls: 0 for no effect and ±100 for the full control effect; nearly all actives have a fitted effect of over 50% in size
# Target sequence (O75164 whole entry, looked up, the tested form may be a part): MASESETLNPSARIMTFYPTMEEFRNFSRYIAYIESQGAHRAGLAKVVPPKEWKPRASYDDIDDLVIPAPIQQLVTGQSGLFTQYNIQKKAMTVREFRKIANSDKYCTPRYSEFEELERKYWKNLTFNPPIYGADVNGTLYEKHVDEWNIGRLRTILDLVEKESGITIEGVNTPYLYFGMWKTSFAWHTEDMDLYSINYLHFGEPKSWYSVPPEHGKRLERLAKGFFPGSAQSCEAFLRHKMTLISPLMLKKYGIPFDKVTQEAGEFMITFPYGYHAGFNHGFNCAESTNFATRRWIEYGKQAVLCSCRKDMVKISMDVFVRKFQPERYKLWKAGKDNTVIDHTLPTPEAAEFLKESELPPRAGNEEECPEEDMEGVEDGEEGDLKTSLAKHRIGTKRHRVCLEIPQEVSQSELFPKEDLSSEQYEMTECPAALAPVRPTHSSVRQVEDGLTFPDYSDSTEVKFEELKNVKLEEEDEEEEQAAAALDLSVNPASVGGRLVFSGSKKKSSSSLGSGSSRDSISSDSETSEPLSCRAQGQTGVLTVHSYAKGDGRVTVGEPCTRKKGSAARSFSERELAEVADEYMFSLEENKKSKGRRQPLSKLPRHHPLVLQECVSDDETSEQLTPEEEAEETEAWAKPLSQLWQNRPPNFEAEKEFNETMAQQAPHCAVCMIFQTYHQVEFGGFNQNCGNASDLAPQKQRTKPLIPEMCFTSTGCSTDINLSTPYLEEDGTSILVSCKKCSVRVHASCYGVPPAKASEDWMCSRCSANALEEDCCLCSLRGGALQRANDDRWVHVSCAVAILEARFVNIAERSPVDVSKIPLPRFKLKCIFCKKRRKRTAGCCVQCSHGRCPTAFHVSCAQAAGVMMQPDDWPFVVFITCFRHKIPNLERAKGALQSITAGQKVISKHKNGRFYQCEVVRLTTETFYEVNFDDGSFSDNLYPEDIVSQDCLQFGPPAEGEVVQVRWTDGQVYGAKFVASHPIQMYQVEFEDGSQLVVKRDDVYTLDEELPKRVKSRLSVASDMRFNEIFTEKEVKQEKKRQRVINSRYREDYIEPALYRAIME
# L3MBTL1 block: blocks human L3MBTL1; Q9Y468; AlphaScreen L3MBTL1–H3K9me1 peptide binding; Potency, µM (top dose mostly 57.1 µM), for inactives: at the highest dose activity, negative = inhibition, hits mostly inhibitors; 230,000 tested, 0.66% active; AID 485360; also: % is scaled to controls: 0 for no effect and ±100 for the full control effect; nearly all actives have a fitted effect of over 60% in size
#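 L3MBTL1 50 nM + b-AHA-H3(1-15)K9me1 75 nM, 30 min RT; compound added, 30 min RT; streptavidin donor/Ni-chelate acceptor beads 10 ug/mL each final, 30 min RT dark; AlphaScreen read.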
# G9a block: blocks human histone lysine methyltransferase G9a. Q96KQ7. G9a H3K9 monomethylation, AlphaScreen, 2 h. Potency, µM (top dose mostly 102 µM), for the others: at the top dose activity, negative = inhibition, actives largely listed as inhibitors. 350,000 tested, 8.8% active. AID 504332; also: % is scaled to controls: 0 for no effect and ±100 for the full control effect; nearly all actives have a fitted effect of over 75% in size
#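 Compounds were preincubated with 20 nM G9a for 15 min, after which biotinylated H3K9 peptide (500 nM) and SAM (20 uM) started a 2 h room-temperature reaction. Monomethylated product was quantified by antibody-based AlphaScreen chemiluminescence.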
# BAZ2B inh: blocks human BAZ2B; AlphaScreen BAZ2B-H3K14Ac peptide displacement; Potency, µM (highest dose often 114 µM), inactives show at the top dose activity change, negative = inhibition, most hits filed as inhibitors; 360,000 tested, 4.4% active; AID 504333; also: % is scaled to controls: 0 for no effect and ±100 for the full control effect; nearly all actives have a fitted effect of over 60% in size
#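 AlphaScreen luminescence quantifies BAZ2B engagement of H3K14Ac peptide; the protein and biotinylated peptide are both at 50 nM final, buffer PBS pH 7.4 with 0.01% Tween-20, all steps at room temperature.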
# An asterisk follows results filed as active; ? = inconclusive; . = no result shown; ! = not active in a repeat; [ ] = remark or other dose. Calls follow the shape of the dose curve; as a rule, active = well fitted inhibition curve with a large enough effect; inconclusive = small, poorly fitted or top-dose-only effect; inactive = no such curve, though single readings can be large or run the other way. Potency is read from the fitted curve at half-maximal effect.
SMILES,HP1b chromo inh,JMJD2A Tudor,L3MBTL1 block,G9a block,BAZ2B inh
CC1CC2=C(NC(=S)NC2c2cccc(F)c2)/C(=C/c2cccc(F)c2)C1 (stereo unspecified),?,?,-28%,32µM*,?
CCOC(=O)c1cnc2nc(N3CCOCC3)nn2c1N,20%,-13%,-15%,1%,-2%
CCN(CC)CCNC(=O)CCn1c(=S)[nH]c2cc3c(cc2c1=O)OCO3,17%,50µM*,2%,21%[12.7 µM],13%
COc1ccc(-n2c(=O)c3c4c(sc3n3c(SCCC(C)C)nnc23)COC(C(C)C)C4)cc1 (stereo unspecified),32%,-3%,.,-5%[59 µM],1%
OC(Cn1cnnc1)c1ccccc1 (stereo unspecified),22µM*,6.3µM*,.,35µM*,25µM*
COc1cc(C2C(C(=O)Nc3ccc(C)cc3C)=C(C)Nc3nc4ccccc4n32)cc(OC)c1OC (stereo unspecified),30%,-9%,.,?,1%
O=C(Nc1nnc(S(=O)(=O)N2CCCc3ccccc32)s1)c1cccc(Cl)c1,6%,-21%,.,-10%[59 µM],-25%
O=C(Nc1ccc(-c2n[nH]c(=S)o2)cc1)c1ccccc1,45%,?,.,32µM*,-13%
C#CCOc1ccc(C2C(C(=O)OC)=C(C)NC3=C2C(=O)c2ccccc23)cc1OCC (stereo unspecified),?,25µM*,.,11µM*,22µM*
CCN(CC)C(=O)c1ccc(Oc2ccc([N+](=O)[O-])cc2Cl)cc1,-15%,-30%,0%[11.4 µM],?,-32%
Cc1ccc(C)c(CN2C(=O)COc3ccc(C(=O)c4ccccc4C(=O)O)cc32)c1,30%,-17%,-1%,7%,-24%
Cc1nc(NC(=O)CN2CCCCC2)sc1C(=O)N(C)C,8%,-32%,-1%,79µM*,-27%
Cn1c(=S)[nH]c2sc3c(c2c1=O)CCC(C(C)(C)C)C3 (stereo unspecified),.,.,.,40µM*,3%
COCCOC(=O)C1=C(C)NC2=C(C(=O)CCC2)C1c1ccc(N(C)C)cc1 (stereo unspecified),7%,-23%,0%,?,-4%
COCCCN1C(=O)C(=O)/C(=C(/O)c2ccc(S(=O)(=O)N3CCOCC3)cc2)C1c1ccc(OC)cc1 (stereo unspecified),35%,2%,.,40µM*,-32%
COc1ccc(-c2ccc(N(C)C)cc2)cc1C1C2C=CCC(C)C2C(=O)N1Cc1ccccc1 (stereo unspecified),-24%,7.1µM*,.,.,.
CCN1CCN(CC2CC3C=CC2C3)CC1 (stereo unspecified),?,1.3µM*,-5%,?,50µM*
CCCN(CCC)C(=O)C1CCCN(c2ncnc3onc(-c4ccc(F)cc4)c23)C1 (stereo unspecified),38%,3%,.,-12%[59 µM],7%[57.1 µM]
Cc1ccc(C)c2[nH]c(=O)c(CN(CC3CCCO3)C(=S)NCc3ccco3)cc12 (stereo unspecified),19%,-18%,.,45µM*,-31%
COc1ccc(C(=O)NC(c2ccc(Cl)cc2)c2cc(Cl)c3cccnc3c2O)cc1 (stereo unspecified),33%,5%,.,20%[59 µM],5%
Cc1ccc(CN2C(=O)C3(SCC(=O)N3c3ccc(C)c(C)c3)c3ccccc32)cc1 (stereo unspecified),7%,-16%,.,-53%[59 µM],?
CCN/N=C(\Cc1nc2ccccc2[nH]1)c1ccccc1,31%,-31%,-2%,16%,-7%
CC(=O)Nc1ccc(SCCN2CCN(CCc3ccccc3)CCC2=O)cc1,13%,?,.,.,.
Cc1ccc(NC(=O)CSc2nccn2C2CCCC2)cc1,15%,-20%,.,-11%[59 µM],-29%
Cn1c(=O)c2c(nc(SCc3cccnc3)n2Cc2ccccc2)n(C)c1=O,22%,35µM*,13%,?,-8%
O=[N+]([O-])c1cc2c(cc1C=Nc1ccccc1)OCO2,-34%,?,-4%,?,?
CC(Sc1cccc[n+]1[O-])C(=O)Nc1ccc(Oc2ccccc2)cc1 (stereo unspecified),17%,-17%,1%[11.4 µM],40µM*,-37%
OC(CNCc1ccncc1)c1ccccc1 (stereo unspecified),-13%,?,8%,22%[59 µM],4%
